# D1 potentiator – potentiators of human D1 dopamine receptor; HEK293 TREx D1 cells, calcium flux, dopamine EC20 potentiation; 0.036% of 360,000 active; AID 504651; potentiation, % at 10 µM; in the data active = potentiation above about 30%
# TRHR PAM – TRH receptor (human) allosteric enhancement | P34981 | TRHR cells, fluo-8 calcium fluorescence, EC20 TRH enhancement | enhancement, % at 2 µM | 0.66% of 360,000 active | AID 493056; in the data active = enhancement above about 30%
# Target sequence (P34981 whole entry, looked up): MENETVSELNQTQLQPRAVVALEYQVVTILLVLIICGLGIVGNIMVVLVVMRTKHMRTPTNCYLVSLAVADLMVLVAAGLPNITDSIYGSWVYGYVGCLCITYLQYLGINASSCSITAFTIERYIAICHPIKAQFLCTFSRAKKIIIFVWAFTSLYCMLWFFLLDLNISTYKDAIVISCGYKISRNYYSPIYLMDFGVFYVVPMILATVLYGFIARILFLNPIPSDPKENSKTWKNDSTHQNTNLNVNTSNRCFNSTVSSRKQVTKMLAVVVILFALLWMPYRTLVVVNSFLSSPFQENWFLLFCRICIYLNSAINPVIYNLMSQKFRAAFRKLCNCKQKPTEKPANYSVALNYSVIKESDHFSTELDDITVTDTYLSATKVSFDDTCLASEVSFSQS
#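 TRHR-expressing cells loaded with fluo-8 calcium dye were read kinetically (ex 480/em 530) during compound addition, then stimulated with an EC20 of TRH (10 nM final). Enhancement of the Gq-mediated intracellular calcium response was scored.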
# D1 agonist – agonists of human D1 dopamine receptor | P21728 | HEK293 T-REx D1 cells, calcium flux, agonist mode | activation, % at 2 µM | 1% of 360,000 active
#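 Agonism was scored from calcium flux recorded over 180 s (1 read/s) after pintool compound addition, following a 10-cycle baseline. Cells were inducible force-coupled HEK293 TREx D1, plated overnight at 30 C and loaded with no-wash calcium dye.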
# D1 antagonist – human D1 dopamine receptor antagonism; P21728; HEK293 TREx D1 cells, calcium flux, dopamine EC80; hits give low values; activity change, negative = inhibition, % at 10 µM; 3.2% of 360,000 active; AID 504652; in the data active = activity change below about -30%
#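 Inducible Hek293 Trex D1 cells (tetracycline, overnight, 30 C). Calcium dye 30–90 min RT. Antagonist mode: EC80 dopamine added after 180 s compound read.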
# TRHR ag – activates the human TRH receptor; 0.18% of 360,000 active; activation, % at 2 µM; TRHR cells, calcium flux fluo-8, FDSS agonist mode; AID 493084; P34981
#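 Steps: seed TRHR cells overnight; add fluo-8 no-wash Ca dye, RT 30 min–1.5 h; record 10 s baseline; pin-transfer compounds; monitor fluorescence 1 cycle/s for the agonist window. Calcium increases flag candidate agonists.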
# Numbers stand for hits; - = inactive; . = no result shown; ! = a repeat was not active. Shown are actives, neighbours in structure and some others; about 4.6% of the full set was active somewhere. Cut-off read from the data, not from the text of the source, unless noted: active = activation above about 30%; inactive = the rest.
SMILES,D1 potentiator,TRHR PAM,D1 agonist,D1 antagonist,TRHR ag
CCOC(=O)c1ccccc1NC(=O)CN(c1ccc(OCC)cc1)S(C)(=O)=O,-,34.5,-,-,-
CCCN1C2CCCC1CC(NC(=O)c1ccc(C(C)(C)C)cc1)C2 (stereo unspecified),-,-,-,-,-
CCC(CC)C(=O)Nc1ccc(Sc2ccc([N+](=O)[O-])cc2)cc1,-,-,31.5,-34.7,-
O=C(NCCCN1CCN(c2ccc(F)cc2)CC1)c1cnn(-c2ccc(F)cc2)c1-n1cccc1,-,-,-,-,-
CC1CCN(c2nn3c(=O)c(C(=O)NCCc4ccccc4)cnc3s2)CC1,-,-,-,-,-
O=C(CSc1ncc(-c2ccccc2)nn1)NCc1ccco1,-,-,-,-,-
Cc1nc2ccc(S(=O)(=O)N(C)CC(=O)Nc3ccc(Br)c(C)c3)cc2s1,-,-,-,-40,-
CC(=O)N1CCCc2cc(S(=O)(=O)N(C)CC(=O)Nc3ccc(C)cc3C)ccc21,-,-,-,-,-
Cc1cc(SCC(=O)N/N=C/c2ccc(O)c(O)c2)c(C)cc1Br,-,-,-,-32,-
COc1cccc(N2CN(CCc3ccccc3)CNC2=S)c1,-,-,-,-30,-
Cc1cc(-c2ccc(C)c(S(=O)(=O)Nc3cccc(C)n3)c2)on1,-,-,-,-44,-
O=C(CSc1ccc(F)cc1)NC12CC3CC(CC(C3)C1)C2,-,-,-,-,-
COCCn1c(C)cc(C(=O)CSc2cc(C)c3ccccc3n2)c1C,-,-,-,-38,-
COc1ccc(C(=O)/C(C#N)=N/Nc2ccccc2[N+](=O)[O-])cc1,-,-,-,-,-
CCN(CC)c1ccc2cc(/C(N)=N/NC(=O)c3cccs3)c(=O)oc2c1,-,-,30.4,-,-
CC(C)c1ccc(NC(=O)CSC2=Nc3ccccc3C3=NC(CC(=O)NCc4ccco4)C(=O)N23)cc1 (stereo unspecified),-,-,-,-,-
COC(=O)c1ccccc1NC(=O)c1noc2c1CSc1ccccc1-2,-,-,-,-,-
O=C(c1ccc(S(=O)(=O)Nc2ccccc2)cc1)N1CCCC(C(F)(F)F)C1 (stereo unspecified),-,-,51,-,-
O=C(Nc1ccc(F)cc1)c1sc(Cl)nc1-c1ccccc1,-,-,-,-,-
COc1ccc(NC(=O)CSc2nc(-c3ccccc3)cc(-c3cc(OC)c(OC)c(OC)c3)c2C#N)c(OC)c1,-,-,33,-,-
CCC1CCCCN1C(=O)Cn1c(=O)n(CC2CCC(C(=O)NC)CC2)c(=O)c2sccc21 (stereo unspecified),-,-,-,-,-
CCn1cc(CN2CCCC(C(=O)Nc3cccc(-n4cccn4)c3)C2)c(C)n1 (stereo unspecified),-,-,-,-,-
CCOc1ccc(C(=O)N2CCc3cc(OC)c(OC)cc3C2COc2ccc3c(C)cc(=O)oc3c2)cc1OCC (stereo unspecified),-,-,-,-,-
Cc1ccc(N2CC(NC(=O)C3CCCC3)CC2=O)cc1C (stereo unspecified),-,-,-,.,-
CC1CCCN(CCCNC(=O)c2ccc3c(c2)N(Cc2cccc(Cl)c2)C(=O)c2ccccc2S3(=O)=O)C1 (stereo unspecified),-,-,-,-,-
SMILES,D1 potentiator,TRHR PAM,D1 agonist,D1 antagonist,TRHR ag
Cc1cc(C)c(C#N)c(SCC2COc3ccccc3O2)n1 (stereo unspecified),-,-,38,-,-
COc1cc(/C=C2\CC/C(=C\c3ccc(OCCO)c(OC)c3)C2=O)ccc1OCCO,-,-,99,-,114
COc1ccc(C(=O)/C=C/c2ccc(N(C)C)cc2)c(OC)c1,-,-,295,-,127
O=C(Nc1cccc([N+](=O)[O-])c1)c1ccc2ccccc2c1O,-,-,-,-33,-
CCOC(=O)c1cn(Cc2ccc(Br)cc2)nn1,-,36,-,-,-
OC1CCCN(CC(O)COc2ccc(-c3ccccc3)cc2)C1 (stereo unspecified),-,-,30.4,-,-
COc1cccc(C2C(C(=O)Nc3ccccc3)=C(C)Nc3nnnn32)c1OC (stereo unspecified),-,-,-,-,-
NC(=O)c1c(NC(=O)c2ccncc2)sc2c1CCCC2,-,-,-,-,-
COc1ccc(CCNC(=O)c2cc(=O)[nH]c3ccc(S(=O)(=O)N4CCCCC4C)cc23)cc1OC (stereo unspecified),-,-,-,-,-
Cc1cc(OCCCn2ccnc2)cc(C)c1Cl,-,-,-,-31,-
CCOc1cc2c(cc1OCC)CN(C(=O)c1cccc(S(=O)(=O)N3CCCC3)c1)CC2,-,-,-,-36,-
COc1ccc(NC(=O)COc2ccc(-c3nn(C)c(=O)c4ccccc34)cc2)cc1,-,-,-,-40!,-
CN(CCCC1CCCC1)C(=O)CC1C(=O)NCCN1Cc1cccc(F)c1F (stereo unspecified),30,-,-,-,-
CCC(CC)C(=O)Nc1nnc2n1CCS2,-,-,-,-,-
Cn1nc(C(F)(F)F)c(CN2CC(C)(C)C2=O)c1N1CCOCC1,-,-,-,-31,-
CC1CCN(C(=O)Cn2cc(SCC(=O)NCc3ccccc3Cl)c3ccccc32)CC1,-,-,-,-,-
CCN(c1ccccc1C)S(=O)(=O)c1nnc(NC(=O)c2ccccc2C)s1,-,-,-,-,-
COc1cc(NC(=O)c2cc3cc4ccc(C)cc4nc3o2)cc(OC)c1OC,-,-,-,-,-
Cc1ccc(CNC(=O)Cn2ccn(-c3cc(C)cc(C)c3)c(=O)c2=O)cc1,-,-,-,-,-
CCCCc1cc(=O)oc2c(CN(CC)CC)c(O)c(Cl)cc12,-,-,-,-,-
S=C(NCCc1ccccc1)Nc1nccs1,-,-,-,-,-
CCn1c(C)[n+](CCOCC[n+]2c(C)n(CC)c3cc(Cl)c(Cl)cc32)c2cc(Cl)c(Cl)cc21,-,-,-,-48,-
Cn1c(=O)oc2cc(S(=O)(=O)NCCN3CCN(c4ccccc4F)CC3)ccc21,-,-,-,-75,-
N#CC1=C(N)Oc2cc(O)c(Cl)cc2C1c1ccccc1F (stereo unspecified),-,-,166,-,55
COc1ccccc1C(=O)Nc1ccc2nc(SCC(=O)N3CCCc4ccccc43)sc2c1,-,-,-,-,-
SMILES,D1 potentiator,TRHR PAM,D1 agonist,D1 antagonist,TRHR ag
O=C(CN1CCOCC1)Nc1ccc(Cl)c(Cl)c1,-,-,-,-,-
CC(=O)Nc1ccc(S(=O)(=O)N2CCN(c3cc(C)ccc3C)CC2)cc1,-,-,-,-,-
Nc1nc(CN2CCN(c3ccccc3)CC2)nc(Nc2ccc(Cl)cc2)n1,-,-,-,-40,-
S=C(NCc1ccco1)Nc1ccc(Cl)cc1,-,-,-,-31.0,-
O=C(Cn1c(=O)n2nc(-c3cccc(F)c3)nc2c2ccccc21)N1CCN(c2ccc(F)cc2)CC1,-,-,-,.,-
COc1ccccc1N1CCN(C(=O)c2ccc3c(c2)N(Cc2ccccc2)C(=O)c2ccccc2S3(=O)=O)CC1,-,-,-,-,-
COc1ccc(OC)c(C2=NS(=O)(=O)N(C)C(C(=O)NCc3cccs3)=C2)c1,-,-,41,-,-

# Assay outcomes (PubChem)
